Measurements: the supplement of paper PMC6411743
± gives the standard deviation of the averaged measurements. The full data set covers some 5,400 targets. This sample favours those with the largest changes.

Tests used:
Assay in all cases: NP40-soluble protein abundance relative to vehicle (solubility fold change) (ratio); higher = more soluble protein in presence of GTP
ARHGAP1 = biological target: T1, ARHGAP1 (UniProt Q07960)
T1 sequence (whole entry): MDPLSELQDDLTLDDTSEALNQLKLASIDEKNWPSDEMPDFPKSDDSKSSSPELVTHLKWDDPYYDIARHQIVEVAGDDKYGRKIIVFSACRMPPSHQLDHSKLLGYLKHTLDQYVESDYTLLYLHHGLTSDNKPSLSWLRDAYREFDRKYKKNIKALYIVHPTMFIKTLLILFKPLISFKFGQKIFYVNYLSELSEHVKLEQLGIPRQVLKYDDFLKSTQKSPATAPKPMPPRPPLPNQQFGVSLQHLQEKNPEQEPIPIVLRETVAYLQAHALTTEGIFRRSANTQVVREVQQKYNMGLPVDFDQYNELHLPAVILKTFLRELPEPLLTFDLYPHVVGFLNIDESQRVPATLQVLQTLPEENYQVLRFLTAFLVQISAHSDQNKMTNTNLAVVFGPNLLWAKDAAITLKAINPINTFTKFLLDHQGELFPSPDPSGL
Method in brief: (§1)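 Each value is a fold change relative to the detergent-processed vehicle, calculated per replicate from vsn-normalised intensities. Jurkat crude lysate received eight concentrations (0.1 to 10 mM) for 10 min at room temperature and 3 min at 37 °C, then was solubilised in 0.8% NP40 with benzonase (60 min, 4 °C). The ultracentrifuged supernatant was TMT-labelled and run by LC-MS/MS in three independent experiments.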

[1] = biological target: T2, UniProt Q08170|A0A0D9SEM4
T2 sequence (whole entry): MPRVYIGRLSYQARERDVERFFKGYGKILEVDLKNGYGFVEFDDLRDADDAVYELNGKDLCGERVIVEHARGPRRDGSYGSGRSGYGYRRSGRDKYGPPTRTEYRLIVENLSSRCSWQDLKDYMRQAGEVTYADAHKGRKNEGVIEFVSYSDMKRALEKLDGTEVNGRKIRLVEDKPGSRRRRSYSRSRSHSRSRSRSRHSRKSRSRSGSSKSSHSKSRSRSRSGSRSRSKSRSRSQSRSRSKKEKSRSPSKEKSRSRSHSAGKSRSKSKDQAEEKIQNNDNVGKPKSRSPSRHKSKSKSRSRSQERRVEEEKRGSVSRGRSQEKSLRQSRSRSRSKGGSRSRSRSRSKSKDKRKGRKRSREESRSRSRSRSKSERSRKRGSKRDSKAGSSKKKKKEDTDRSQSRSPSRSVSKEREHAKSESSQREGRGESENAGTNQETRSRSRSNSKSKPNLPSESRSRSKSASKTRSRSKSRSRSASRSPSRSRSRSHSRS
Method in brief: as §1

[2] = biological target: T3, UniProt Q4ADV7|Q4ADV7-3|Q4ADV7-2
T3 sequence (whole entry): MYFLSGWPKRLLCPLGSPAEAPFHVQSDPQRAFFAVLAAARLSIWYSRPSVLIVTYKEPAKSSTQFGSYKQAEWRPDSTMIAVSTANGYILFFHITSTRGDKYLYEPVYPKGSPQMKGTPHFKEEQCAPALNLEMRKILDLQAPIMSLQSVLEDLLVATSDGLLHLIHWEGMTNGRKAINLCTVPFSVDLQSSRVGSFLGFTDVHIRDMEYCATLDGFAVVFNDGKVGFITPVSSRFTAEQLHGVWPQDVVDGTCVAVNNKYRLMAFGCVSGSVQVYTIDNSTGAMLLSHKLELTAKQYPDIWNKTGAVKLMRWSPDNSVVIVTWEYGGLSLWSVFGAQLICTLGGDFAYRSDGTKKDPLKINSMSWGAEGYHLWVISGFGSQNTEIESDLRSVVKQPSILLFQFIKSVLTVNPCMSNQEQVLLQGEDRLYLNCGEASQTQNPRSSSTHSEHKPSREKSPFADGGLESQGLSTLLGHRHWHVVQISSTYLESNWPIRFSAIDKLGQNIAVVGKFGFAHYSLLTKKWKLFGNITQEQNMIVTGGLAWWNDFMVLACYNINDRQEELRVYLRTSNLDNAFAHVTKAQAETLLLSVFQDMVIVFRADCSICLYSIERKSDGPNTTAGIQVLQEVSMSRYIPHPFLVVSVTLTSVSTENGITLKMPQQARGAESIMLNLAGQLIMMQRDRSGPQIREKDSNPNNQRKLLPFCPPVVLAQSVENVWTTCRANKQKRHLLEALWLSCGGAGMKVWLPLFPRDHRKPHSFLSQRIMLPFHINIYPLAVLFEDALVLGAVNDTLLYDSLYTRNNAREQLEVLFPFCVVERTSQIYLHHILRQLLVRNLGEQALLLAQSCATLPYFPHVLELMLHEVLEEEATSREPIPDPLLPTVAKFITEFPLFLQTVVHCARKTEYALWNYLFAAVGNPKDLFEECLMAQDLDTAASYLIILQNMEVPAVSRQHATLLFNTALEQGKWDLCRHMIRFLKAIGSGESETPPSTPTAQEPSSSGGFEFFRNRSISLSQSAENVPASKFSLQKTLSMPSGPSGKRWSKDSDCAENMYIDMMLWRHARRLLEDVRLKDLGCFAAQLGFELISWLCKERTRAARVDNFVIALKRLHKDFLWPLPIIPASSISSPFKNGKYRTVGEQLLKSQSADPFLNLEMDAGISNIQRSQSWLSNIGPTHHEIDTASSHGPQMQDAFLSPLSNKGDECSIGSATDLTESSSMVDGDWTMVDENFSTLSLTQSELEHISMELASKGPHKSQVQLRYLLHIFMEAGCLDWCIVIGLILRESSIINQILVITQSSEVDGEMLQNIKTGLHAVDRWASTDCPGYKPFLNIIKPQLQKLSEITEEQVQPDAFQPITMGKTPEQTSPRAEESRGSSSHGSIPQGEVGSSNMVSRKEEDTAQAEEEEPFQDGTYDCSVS
Method in brief: as §1

UniProt Q68CQ4 = biological target: T4, UniProt Q68CQ4
T4 sequence (whole entry): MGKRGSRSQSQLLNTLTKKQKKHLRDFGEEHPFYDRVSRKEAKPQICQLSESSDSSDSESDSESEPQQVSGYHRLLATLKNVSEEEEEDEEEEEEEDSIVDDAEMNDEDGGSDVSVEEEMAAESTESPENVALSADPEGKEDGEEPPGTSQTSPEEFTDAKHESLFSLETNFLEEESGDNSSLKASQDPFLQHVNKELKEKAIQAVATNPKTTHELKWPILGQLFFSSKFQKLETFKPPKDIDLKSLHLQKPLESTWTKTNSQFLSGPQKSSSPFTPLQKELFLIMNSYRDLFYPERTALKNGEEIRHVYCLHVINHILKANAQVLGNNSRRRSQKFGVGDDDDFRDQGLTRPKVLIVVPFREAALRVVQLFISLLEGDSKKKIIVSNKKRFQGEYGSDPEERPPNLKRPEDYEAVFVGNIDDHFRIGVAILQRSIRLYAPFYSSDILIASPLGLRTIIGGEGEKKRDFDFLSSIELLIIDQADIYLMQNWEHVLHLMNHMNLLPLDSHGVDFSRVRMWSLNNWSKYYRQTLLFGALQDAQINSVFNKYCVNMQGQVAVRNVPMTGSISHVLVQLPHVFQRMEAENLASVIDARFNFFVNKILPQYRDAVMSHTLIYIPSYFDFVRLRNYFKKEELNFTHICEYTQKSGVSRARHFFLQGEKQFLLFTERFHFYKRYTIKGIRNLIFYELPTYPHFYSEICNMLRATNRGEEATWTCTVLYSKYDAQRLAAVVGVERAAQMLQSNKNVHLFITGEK
Method in brief: as §1

[3] = biological target: T5, UniProt Q6ULP2|Q6ULP2-2|Q6ULP2-4|Q6ULP2-5|Q6ULP2-3
T5 sequence (whole entry): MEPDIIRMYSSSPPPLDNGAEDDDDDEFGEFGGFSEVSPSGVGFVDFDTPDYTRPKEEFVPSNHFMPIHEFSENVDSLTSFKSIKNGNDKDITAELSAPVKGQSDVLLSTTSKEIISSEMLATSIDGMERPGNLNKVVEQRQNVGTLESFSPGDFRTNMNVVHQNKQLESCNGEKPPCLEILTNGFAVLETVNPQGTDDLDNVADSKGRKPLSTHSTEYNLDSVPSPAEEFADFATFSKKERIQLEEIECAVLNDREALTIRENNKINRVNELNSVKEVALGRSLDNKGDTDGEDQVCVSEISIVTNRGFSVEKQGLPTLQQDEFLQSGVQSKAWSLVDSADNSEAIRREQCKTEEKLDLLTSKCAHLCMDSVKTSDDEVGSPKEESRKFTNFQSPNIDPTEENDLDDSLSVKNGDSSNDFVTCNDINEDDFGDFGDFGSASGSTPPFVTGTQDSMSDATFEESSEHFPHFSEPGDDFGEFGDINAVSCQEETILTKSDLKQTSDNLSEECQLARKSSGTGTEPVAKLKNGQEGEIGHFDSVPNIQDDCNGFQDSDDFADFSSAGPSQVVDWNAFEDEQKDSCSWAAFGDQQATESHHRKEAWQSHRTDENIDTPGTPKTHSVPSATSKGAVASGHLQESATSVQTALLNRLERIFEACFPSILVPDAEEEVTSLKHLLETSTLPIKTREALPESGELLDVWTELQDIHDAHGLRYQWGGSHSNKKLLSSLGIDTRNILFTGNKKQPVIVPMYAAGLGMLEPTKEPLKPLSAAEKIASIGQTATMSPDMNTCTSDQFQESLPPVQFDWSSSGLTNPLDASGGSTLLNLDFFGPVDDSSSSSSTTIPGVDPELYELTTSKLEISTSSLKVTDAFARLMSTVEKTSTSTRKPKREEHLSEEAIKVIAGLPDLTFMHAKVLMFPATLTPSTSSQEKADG
Method in brief: as §1

**Q.** What does the source list for `Nc1nc2c(ncn2[C@@H]2O[C@H](COP(=O)(O)OP(=O)(O)OP(=O)(O)O)[C@@H](O)[C@H]2O)c(=O)[nH]1` [guanosine triphosphate]?
**A.** NP40-soluble protein abundance (ARHGAP1; concentration: 0.1mM): 0.963 ± 0.015; NP40-soluble protein abundance (ARHGAP1; concentration: 0.5mM): 0.961 ± 0.012; NP40-soluble protein abundance (ARHGAP1; concentration: 1mM): 0.952 ± 0.011; NP40-soluble protein abundance (ARHGAP1; concentration: 2mM): 0.93 ± 0.045; NP40-soluble protein abundance (ARHGAP1; concentration: 4mM): 0.942 ± 0.042; NP40-soluble protein abundance (ARHGAP1; concentration: 6mM): 0.911 ± 0.037; NP40-soluble protein abundance (ARHGAP1; concentration: 8mM): 0.867 ± 0.06; NP40-soluble protein abundance (ARHGAP1; concentration: 10mM): 0.908 ± 0.064; NP40-soluble protein abundance ([1]; concentration: 0.1mM): 0.928 ± 0.042; NP40-soluble protein abundance ([1]; concentration: 0.5mM): 1.23 ± 0.055; NP40-soluble protein abundance ([1]; concentration: 1mM): 1.27 ± 0.028; NP40-soluble protein abundance ([1]; concentration: 2mM): 1.15 ± 0.052; NP40-soluble protein abundance ([1]; concentration: 4mM): 0.94 ± 0.034; NP40-soluble protein abundance ([1]; concentration: 6mM): 1.09 ± 0.042; NP40-soluble protein abundance ([1]; concentration: 8mM): 1.2 ± 0.053; NP40-soluble protein abundance ([1]; concentration: 10mM): 1.08 ± 0.035; NP40-soluble protein abundance ([2]; concentration: 0.1mM): 1.09 ± 0.11; NP40-soluble protein abundance ([2]; concentration: 0.5mM): 1.13 ± 0.091; NP40-soluble protein abundance ([2]; concentration: 1mM): 1.02 ± 0.04; NP40-soluble protein abundance ([2]; concentration: 2mM): 1.07 ± 0.077; NP40-soluble protein abundance ([2]; concentration: 4mM): 1.12 ± 0.18; NP40-soluble protein abundance ([2]; concentration: 6mM): 0.946 ± 0.025; NP40-soluble protein abundance ([2]; concentration: 8mM): 0.92397 ± 0.00016; NP40-soluble protein abundance ([2]; concentration: 10mM): 0.963 ± 0.19; NP40-soluble protein abundance (UniProt Q68CQ4; concentration: 0.1mM): 1.02 ± 0.068; NP40-soluble protein abundance (UniProt Q68CQ4; concentration: 0.5mM): 1.02 ± 0.051; NP40-soluble protein abundance (UniProt Q68CQ4; concentration: 1mM): 1.01 ± 0.048; NP40-soluble protein abundance (UniProt Q68CQ4; concentration: 2mM): 0.992 ± 0.04; NP40-soluble protein abundance (UniProt Q68CQ4; concentration: 4mM): 0.999 ± 0.026; NP40-soluble protein abundance (UniProt Q68CQ4; concentration: 6mM): 0.994 ± 0.042; NP40-soluble protein abundance (UniProt Q68CQ4; concentration: 8mM): 1.02 ± 0.046; NP40-soluble protein abundance (UniProt Q68CQ4; concentration: 10mM): 1.03 ± 0.048; NP40-soluble protein abundance ([3]; concentration: 0.1mM): 1.01 ± 0.098; NP40-soluble protein abundance ([3]; concentration: 0.5mM): 1.02 ± 0.066; NP40-soluble protein abundance ([3]; concentration: 1mM): 0.979 ± 0.064; NP40-soluble protein abundance ([3]; concentration: 2mM): 1 ± 0.044; NP40-soluble protein abundance ([3]; concentration: 4mM): 1.06 ± 0.041; NP40-soluble protein abundance ([3]; concentration: 6mM): 1 ± 0.023; NP40-soluble protein abundance ([3]; concentration: 8mM): 1.03 ± 0.033; NP40-soluble protein abundance ([3]; concentration: 10mM): 1.02 ± 0.042
